Shown are actives, neighbours in structure and some others; about 1.9% of the full set was active somewhere.
BJeLR lethal – MLPCN primary cell-based screen for lethality selective to Ras in HRASV12 cells; BJeLR (HRASV12) viability, CellTiter-Glo ATP luminescence, 48 h; inhibition, % (concentration not given with the values); 300,000 compounds, 0.17% hits; in the data active means inhibition above about 50%; inconclusive means no clear call, values can overlap the other calls
PrPC TRFRET – inhibitors of human cell surface prion protein PrPC, primary screen, cell-based, TR-FRET; Major prion protein (Homo sapiens), P04156; 370,000 compounds, 0.43% hits; TR-FRET read-out; inhibition, % at 13.8 µM; in the data active means inhibition above about 24%; further: 0% = median of the test wells and 100% = reference compound wells
PfHsp40 yeast – rescue of yeast from PfHsp40 toxicity, primary screen, S. cerevisiae, ATP luminescence. S. cerevisiae expressing PfHsp40, growth rescue. growth rescue, % at 12.5 µM. 340,000 compounds, 0.68% hits. AID 504582, 2011; in the data active means growth rescue above about 28%, passing the limit was not always enough; inconclusive means no clear call, values can overlap the other calls;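 further: yeast W303a lacking pdr1 and pdr3 grown in galactose medium; growth measured after three days at 30 °C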
RecA intein inh – Mtb RecA intein splicing inhibitors, primary screen, biochemical, fluorescence, HTS; Protein RecA (Mycobacterium tuberculosis (strain ATCC 25618 / H37Rv)), P9WHJ3; cell-free RecA intein splicing; inhibition, % (no concentration beside the values); 290,000 compounds, 0.75% hits; in the data active means inhibition above about 30%; inconclusive means no clear call, values can overlap the other calls;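 further: 0% = vehicle wells and 100% = reference inhibitor control wells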
Target sequence (P9WHJ3 whole entry, looked up): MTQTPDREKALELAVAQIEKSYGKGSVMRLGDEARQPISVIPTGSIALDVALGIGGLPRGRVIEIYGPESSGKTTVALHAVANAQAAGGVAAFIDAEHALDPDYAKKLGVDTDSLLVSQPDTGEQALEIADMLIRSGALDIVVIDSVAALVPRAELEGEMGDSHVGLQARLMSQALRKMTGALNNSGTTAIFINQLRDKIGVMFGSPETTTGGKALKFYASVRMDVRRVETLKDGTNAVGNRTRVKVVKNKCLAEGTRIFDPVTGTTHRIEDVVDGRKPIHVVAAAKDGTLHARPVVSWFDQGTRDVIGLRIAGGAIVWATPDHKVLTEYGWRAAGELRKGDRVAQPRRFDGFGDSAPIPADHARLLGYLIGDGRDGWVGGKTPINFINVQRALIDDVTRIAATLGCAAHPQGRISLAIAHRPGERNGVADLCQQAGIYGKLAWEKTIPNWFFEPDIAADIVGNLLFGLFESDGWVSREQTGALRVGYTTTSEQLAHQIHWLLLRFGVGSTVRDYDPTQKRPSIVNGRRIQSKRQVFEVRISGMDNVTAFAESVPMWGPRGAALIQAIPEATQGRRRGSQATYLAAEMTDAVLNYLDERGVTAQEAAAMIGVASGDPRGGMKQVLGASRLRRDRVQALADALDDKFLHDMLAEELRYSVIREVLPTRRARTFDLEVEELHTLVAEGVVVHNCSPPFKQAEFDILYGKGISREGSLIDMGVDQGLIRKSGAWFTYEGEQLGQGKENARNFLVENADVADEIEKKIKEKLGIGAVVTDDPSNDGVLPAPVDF
PrP UTR inh – inhibition of PrP 5' UTR reporter expression | cell-based PrP 5' UTR mRNA reporter, plate reader | inhibition, % (no concentration beside the values) | 340,000 compounds, 0.35% hits | AID 488862, 2010; in the data active means inhibition above about 52%; further: 0 = median of the neutral control wells
SSB-PriA inh – inhibitors of Klebsiella pneumoniae PriA binding to SSB C-terminal tail, primary screen, biochemical, AlphaScreen; PriA–SSB C-terminal tail interaction (Klebsiella pneumoniae); AlphaScreen SSBct-PriA binding, biotinylated peptide; inhibition, % at 33 µM; 430,000 compounds, 0.6% hits; AID 1272365, 2023; in the data active means inhibition mostly above about 37%, no sharp cut-off; inactive means mostly below about 20%;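 further: plate controls were negative control peptide for no effect and reference peptide for full effect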
Starred values were filed as active, the others as inactive; i = inactive; ? = inconclusive; . = no result shown.

SMILES	BJeLR lethal	PrPC TRFRET	PfHsp40 yeast	RecA intein inh	PrP UTR inh	SSB-PriA inh
CN(C)CC(CCC(CN(C)C)C(O)(c1ccccc1)c1ccccc1)C(O)(c1ccccc1)c1ccccc1 (stereo not drawn)	83*	-16	.	2	.	8
O=C(NCCOc1ccc(-c2ccccn2)nn1)c1ccco1	.	.	.	.	.	116*
CC(c1ccc(O)cc1)(c1ccc(O)cc1)c1ccc(CCBr)cc1	-5	-2	-1	31*	-18	-4
CCN1CCN(Cc2ccc(NC(=O)c3ccc(C)c(NC(=O)c4nccn4C)c3)cc2C(F)(F)F)CC1	4	1	1	0	12	-3
CCN(CC)C1CC(=O)N(c2cccc(Cl)c2)C1=O (stereo not drawn)	0	-2	79*	3	-8	-13
CCCCOCCCn1c(NS(=O)(=O)c2ccc(F)cc2)c(S(=O)(=O)c2ccc(C)cc2)c2nc3ccccc3nc21	.	.	.	.	.	67*
CCOc1cccc(CNc2ccc(O)cc2)c1OCc1ccc(Cl)cc1	-7	-3	0	-13	-42	1
N#Cc1nc(-c2ccccc2F)oc1N1CCCCC1	-4	-2	1	-1	-18	14
COc1ccc(-n2sc3ccccc3c2=O)cc1	.	-4	.	.	.	.
COc1ccc(NC(=O)NCC#CCN2CCOCC2)c(OC)c1	.	.	.	.	.	-6
CC(C)(C)c1cc(NC(=O)CCl)n(-c2ccccc2)n1	0	0	-1	38*	-4	11
COc1ccc(-c2sc3ccccc3c2/C=C/c2ccncc2)cc1	.	5	75*	.	-4	-14
N#Cc1nc(COc2ccccc2)oc1N1CCCCC1	-5	4	-1	1	-31	37
N#Cc1nc(Cc2ccccc2)oc1N1CCN(c2ccccc2)CC1	2	-5	4	1	-4	45*
CC(Oc1ccc(Cl)cc1Cl)c1nc(-c2ccc(NC(=O)c3cccnc3)cc2)no1 (stereo not drawn)	72*	-2	-1	-1	-14	-16
Cc1ccc(CNC(=O)CN2C(=O)COc3ccc(C)cc32)cc1	1	-1	0	-1	-12	39*
CCN1C=CC=C/C1=C(/C#N)c1nc(-c2ccccc2)cs1	.	.	.	.	.	108*
O=C(CCN1C(=O)c2ccccc2S1(=O)=O)Nc1nc2ccccc2s1	.	.	.	.	.	3
CCOc1cccc(/C=N/Nc2ccc(S(=O)(=O)N(CC)CC)cn2)c1O	52*	-4	0	5	29	.
CCCn1c(=O)c(C(=O)NCc2ccc(OC)c(OC)c2)c(O)c2ccccc21	-14	-3	334*	2	-30	-16
COc1ccc(-c2sc3ccccc3c2C#CCCO)cc1	-6	-8	41*	12	-22	-14
CS(=O)(=O)c1ccc(Nc2nc(CC(=O)N3CCc4ccccc4C3)cs2)cc1	.	.	.	.	.	16
CSc1ccccc1OCc1cc(C(=O)N2CCc3[nH]cnc3C2c2ccccn2)no1 (stereo not drawn)	-5	2	-2	4	-17	52*
O=C(Cc1cccs1)Nc1ccc(N2CCOCC2)cc1	2	3	35*	-2	-24	-2
O=C(CN(c1cccc(Br)c1)S(=O)(=O)c1ccccc1)N/N=C/c1cc([N+](=O)[O-])ccc1O	-4	12	247*	33*	-9	.
SMILES	BJeLR lethal	PrPC TRFRET	PfHsp40 yeast	RecA intein inh	PrP UTR inh	SSB-PriA inh
Cc1ccc(-c2csc(NC(=O)c3ccc(S(=O)(=O)N(C)c4ccccc4)cc3)n2)o1	.	.	.	.	.	1
Cc1cccc(-n2cnc(C(=O)NNC(=S)Nc3ccc(Cl)cc3)c2)n1	-4	7	1	-2	-15	80*
O=C(CNC(=O)c1ccc(Br)o1)NCc1cccc(Cl)c1	-3	3	1	0	-8	-6
COc1cccc(/C=C/c2ccc3cccc(O)c3n2)c1OC	-3	-23	-1	0	-26	-7
COc1ccc(N=C2S/C(=C\c3ccc(Cl)c([N+](=O)[O-])c3)C(=O)N2CCN(C)C)cc1	59*	-28	0	18	.	16
Cc1ccc(CCNC(=O)c2nnn(-c3cc(C)cc(C)c3)c2N)cc1	-2	2	48*	-2	7	-17
Cc1cccc(NC(=O)C(=O)NCCc2ccco2)c1C	.	.	.	.	.	-10
COc1cccc(CNc2ccc3[nH]c(=O)[nH]c3c2)c1OCc1ccccc1Cl	-11	0	3	11	-46	79*
COc1ccc(C(=O)Nc2cc(C)nc3c(C)cc(C)cc23)cc1OC	.	.	.	.	.	-15
CC(C)(C)CC(=O)Nc1c(C(N)=O)oc2ccccc12	.	.	.	.	.	2
Cn1cnc([N+](=O)[O-])c1Oc1ccc2ccccc2c1	-16	6	1	36*	5	-5
OCCN(CCO)c1cc2c3ccccc3ccc2c2ccccc12	.	0	529*	.	-21	-8
O=C(c1cccc(C(F)(F)F)c1)N1CCC(c2nnc(C3CC3)o2)CC1	.	.	.	.	.	7
COc1ccccc1C(CNC(=O)Cc1ccsc1)OC (stereo not drawn)	.	.	.	.	.	-17
COc1cc2c(c(OC)c1OC)-c1ccc(OC)c(=O)cc1[C@@H](NC(C)=O)CC2	24	-1	-1	-4	49	-5
CC1(C)N=C(SCC(=O)Nc2ccc(Cl)cc2)C(c2ccc(Cl)cc2)=N1	3	14	?	44*	-39	-15
CCc1nc(SCc2nc3ccccc3[nH]2)c2oc3ccccc3c2n1	-7	-1	41*	0	-22	-7
O=C(N/N=C/c1cc2c3c(c1O)CCCN3CCC2)c1ccccc1O	53*	-6	176*	5	33	.
O=[N+]([O-])c1ccc(C2=NN(CCO)C(=Nc3ccc(OC(F)(F)F)cc3)SC2)cc1	-3	-3	53*	9	-7	-7
CC(C)Cc1ccc(S(=O)(=O)Cc2nc(-c3ccc(Cl)cc3)no2)cc1	.	.	.	.	.	-6
CCOC(=O)N1C(=O)C2(CCCCC2)N(c2ccccc2Cl)C1=S	0	-4	284*	-3	-22	-5
CC(=O)c1c(C)[nH]c(C(=O)COc2cc(C)ccc2C(C)C)c1C	15	26*	-1	7	-3	-4
O=C(Cn1cnc2c(sc3cccc(F)c32)c1=O)Nc1ccc2c(c1)OCO2	.	.	.	.	.	-10
O=S(=O)(NC1CC2CCC1C2)c1ccc(Br)cc1 (stereo not drawn)	-11	18	67*	0	-1	-14
O=C(CN1CCN(c2ccccc2Cl)CC1)Nc1ccc(F)cc1	.	.	.	.	.	-15
Cc1ccccc1-c1nsc(SCC(=O)Nc2cccc(C)c2C)n1	.	.	.	.	.	-48
